# According to PubChem BioAssay (Tox21):
# “And” between values parts separate entries of the source, which are not always exact repeats. Equal entries are not always repeated. Inconclusive results are not listed. A call without a number means that no potency is given here. More than one record can exist for a structure, and the calls need not agree. The source made the active and inactive calls. Unless noted, the call rests on the fitted dose curve; in most records, active means well fitted curve in the direction sought with a large enough effect in the repeat runs; inconclusive means weak or mixed curves; inactive means no such curve, though single readings can be large; an effect the other way counts as inactive or inconclusive.
# Assays:
# [1] = qHTS assay to identify small molecule antagonists of the estrogen related receptor (ERR) signaling pathway from Tox21 library - cell viability counter screen (AID 1224834); further: nearly all actives have a fitted effect of over 30% in size; further: potency means the concentration at half of the fitted maximal effect
# How it was run: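 Counter screen run in ERR cells (2,000 cells/well): cells pre-incubated 6 h, then treated with compounds for 17.5 h at 37 C. Fluorescence was read 30 min after CellTiter-Fluor addition.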
# [2] = biological target: Luciferin 4-monooxygenase (Photinus pyralis) (UniProt P08659); assay: qHTS assay to identify small molecule inhibitors of firefly luciferase (AID 1224835); further: nearly all actives have a fitted effect of over 25% in size; further: potency means the concentration at half of the fitted maximal effect
# Luciferin 4-monooxygenase (Photinus pyralis), sequence (P08659 whole entry, looked up): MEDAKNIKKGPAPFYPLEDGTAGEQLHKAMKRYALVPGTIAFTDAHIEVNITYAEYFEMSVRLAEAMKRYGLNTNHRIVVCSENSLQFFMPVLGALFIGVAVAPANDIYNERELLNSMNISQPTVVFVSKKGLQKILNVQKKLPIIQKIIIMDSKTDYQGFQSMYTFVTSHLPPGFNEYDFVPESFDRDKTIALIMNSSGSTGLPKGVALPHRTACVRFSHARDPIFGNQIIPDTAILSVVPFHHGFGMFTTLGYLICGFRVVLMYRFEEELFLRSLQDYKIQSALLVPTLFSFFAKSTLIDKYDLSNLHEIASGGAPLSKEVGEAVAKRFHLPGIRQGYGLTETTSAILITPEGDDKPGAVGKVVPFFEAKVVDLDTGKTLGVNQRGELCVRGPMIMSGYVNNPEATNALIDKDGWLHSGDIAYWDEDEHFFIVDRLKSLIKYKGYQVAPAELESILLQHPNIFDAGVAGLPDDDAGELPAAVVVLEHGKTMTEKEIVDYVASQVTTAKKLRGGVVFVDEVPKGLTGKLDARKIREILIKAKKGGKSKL
# How it was run: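 Inhibition of purified Photinus luciferase is measured by luminescence. Substrate levels (D-luciferin, ATP) sit at their KM values. Each compound is tested in a concentration series.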
# [3] = qHTS assay to identify small molecule agonists of the constitutive androstane receptor (CAR) signaling pathway - cell viability counter screen (AID 1224836); further: nearly all actives have a fitted effect of over 45% in size; further: potency means the concentration at half of the fitted maximal effect
# How it was run: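 Double-stable HepG2 hepatoma cells (hCAR plus CYP2B6-2.2kb) are treated for 23 h at 37 C with test compounds in 15-point concentration series. PK11195 at 0.75 uM final is co-added. Cell viability is quantified by CellTiter-Fluor.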
# [4] = qHTS assay to identify small molecule antagonists of the constitutive androstane receptor (CAR) signaling pathway - cell viability counter screen (AID 1224837); further: nearly all actives have a fitted effect of over 45% in size; further: potency means the concentration at half of the fitted maximal effect
# How it was run: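 CITCO at 50 nM final was added alongside compounds (15 concentrations) to double-stable hCAR/CYP2B6-2.2kb HepG2 cells. Following 23 hr at 37 C, cell viability was quantified by CellTiter-Fluor fluorescence intensity.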
# [5] = biological target: Nuclear receptor subfamily 1 group I member 3 (Homo sapiens) (UniProt Q14994); assay: qHTS assay to identify small molecule antagonists of the constitutive androstane receptor (CAR) signaling pathway (AID 1224838); further: nearly all actives have a fitted effect of over 40% in size; further: potency means the concentration at half of the fitted maximal effect
# Nuclear receptor subfamily 1 group I member 3 (Homo sapiens), sequence (Q14994 whole entry, looked up): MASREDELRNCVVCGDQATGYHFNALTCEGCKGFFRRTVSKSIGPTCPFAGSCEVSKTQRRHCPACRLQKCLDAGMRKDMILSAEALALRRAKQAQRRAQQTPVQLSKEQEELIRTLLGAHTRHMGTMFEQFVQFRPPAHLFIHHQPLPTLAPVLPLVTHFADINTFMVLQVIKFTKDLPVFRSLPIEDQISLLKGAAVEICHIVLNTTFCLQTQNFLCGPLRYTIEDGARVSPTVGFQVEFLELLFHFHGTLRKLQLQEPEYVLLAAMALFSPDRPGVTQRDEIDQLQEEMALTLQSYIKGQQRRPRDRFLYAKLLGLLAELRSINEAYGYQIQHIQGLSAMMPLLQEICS
# How it was run: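 Inhibition of CITCO-driven (50 nM final) CYP2B6 reporter expression is measured in HepG2 cells stably carrying hCAR. Fifteen compound concentrations are applied for 24 h at 37 C, followed by luciferase luminescence.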
# [6] = biological target: Nuclear receptor subfamily 1 group I member 3 (Homo sapiens) (UniProt Q14994); assay: qHTS assay to identify small molecule agonists of the constitutive androstane receptor (CAR) signaling pathway (AID 1224839); further: nearly all actives have a fitted effect of over 15% in size
# How it was run: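 Readout: firefly luciferase luminescence via ONE-Glo. System: HepG2 double-stable for hCAR and CYP2B6-2.2kb. Conditions: 15-point compound titration, PK11195 at 0.75 uM final, 24 h incubation.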
# [7] = qHTS assay to identify small molecule antagonists of the estrogen related receptor signaling pathway with the pleiotropic PPARgamma coactivator (PGC) from Tox21 10K library - cell viability counter screen (AID 1224840; active means well fitted cell-killing curve with a large enough effect in the repeat runs, not every such curve was filed as active; further: nearly all actives have a fitted effect of over 40% in size; further: potency means the concentration at half of the fitted maximal effect)
# How it was run: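 Readout: fluorescence intensity from CellTiter-Fluor after 30 min at 37 C/5% CO2. Preceded by 17.5 h treatment of PGC/ERR cells with DMSO-dissolved compounds, added 6 h post-seeding.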
# [8] = qHTS assay to identify small molecule agonists of the estrogen related receptor signaling pathway with the pleiotropic PPARgamma coactivator (PGC) from Tox21 10K library (AID 1224842); further: nearly all actives have a fitted effect of over 15% in size
# How it was run: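 Luminescence from One-Glo (30 min, room temperature) measured after PGC/ERR cells had 18 h at 37 C with pinned compound (23 nL in DMSO). Cells had been seeded at 2,000 per well and pre-incubated 6 h.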
# [9] = biological target: Thyrotropin receptor (Homo sapiens) (UniProt P16473); assay: qHTS assay to identify small molecule agonists of the thyroid stimulating hormone receptor (TSHR) signaling pathway (AID 1224843; calls by dose curve; further: nearly all actives have a fitted effect of over 45% in size)
# Thyrotropin receptor (Homo sapiens), sequence (P16473 whole entry, looked up): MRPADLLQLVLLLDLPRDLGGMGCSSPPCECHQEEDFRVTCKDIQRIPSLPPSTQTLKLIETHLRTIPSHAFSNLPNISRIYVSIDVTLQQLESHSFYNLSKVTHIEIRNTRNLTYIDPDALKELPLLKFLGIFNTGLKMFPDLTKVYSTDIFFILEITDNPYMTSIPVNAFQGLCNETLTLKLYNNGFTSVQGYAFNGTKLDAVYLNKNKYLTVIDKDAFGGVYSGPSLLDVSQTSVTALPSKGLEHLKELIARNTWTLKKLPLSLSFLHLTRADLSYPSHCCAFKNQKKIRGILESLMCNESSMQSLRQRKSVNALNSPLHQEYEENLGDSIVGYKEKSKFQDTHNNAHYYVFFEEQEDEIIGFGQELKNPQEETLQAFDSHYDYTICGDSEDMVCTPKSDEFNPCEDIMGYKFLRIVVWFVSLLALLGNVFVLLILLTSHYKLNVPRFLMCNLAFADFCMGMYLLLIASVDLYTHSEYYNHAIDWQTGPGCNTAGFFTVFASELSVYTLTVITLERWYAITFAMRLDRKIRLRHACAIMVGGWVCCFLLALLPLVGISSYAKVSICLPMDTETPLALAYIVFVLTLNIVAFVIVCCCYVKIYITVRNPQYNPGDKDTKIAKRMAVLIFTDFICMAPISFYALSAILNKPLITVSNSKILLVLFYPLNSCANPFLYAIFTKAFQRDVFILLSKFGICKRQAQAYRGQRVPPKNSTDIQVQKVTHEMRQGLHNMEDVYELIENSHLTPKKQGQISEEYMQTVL
# How it was run: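 Agonist activity read as cAMP rise via d2/cryptate HTRF competition, 1 h room-temperature detection, in HEK293 cells expressing TSHR. Fifteen-point titrations, each run in triplicate, with a 30 min room-temperature incubation beforehand.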
# [10] = qHTS assay to identify small molecule agonists of the hypoxia (HIF-1) signaling pathway - cell viability counter screen (AID 1224844; calls by dose curve; further: nearly all actives have a fitted effect of over 50% in size; further: potency means the concentration at half of the fitted maximal effect)
# How it was run: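 In this counter screen, HRE-bla ME-180 cell viability after 17 hrs of compound exposure at 37C was read by CellTiter-Glo luminescence, multiplexed with the beta-lactamase reporter measurement.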
# [11] = qHTS assay to identify small molecule agonists of the hypoxia (HIF-1) signaling pathway (AID 1224846; active means well fitted activation curve with a large enough effect in the signal ratio in the repeat runs, not every such curve was filed as active; the % refers to the signal ratio)
# How it was run: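 ME-180 HRE-bla reporter cells; compounds in DMSO, 17 h at 37C; read-out beta-lactamase via CCF4-AM FRET.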
# [12] = qHTS assay to identify small molecule agonists of H2AX - cell viability counter screen (AID 1224847; calls by dose curve; further: nearly all actives have a fitted effect of over 30% in size; further: potency means the concentration at half of the fitted maximal effect)
# How it was run: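 For this counter screen, overnight-attached CHO-K1 cells received test compounds (15 concentrations, 0.76% DMSO final); 3 hr later at 37C, CellTiter-Glo reagent was added and luminescence recorded after 30 min at room temperature.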
# [13] = qHTS assay to identify small molecule agonists of the estrogen related receptor (ERR) signaling pathway from Tox21 library (AID 1224849; calls by dose curve; further: nearly all actives have a fitted effect of over 15% in size); settings: ERR reporter cell line, ONE-Glo luciferase, 18 h
# How it was run: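 Luciferase activity in ERR pathway reporter cells served as the agonist readout; exposure lasted 18 h at 37 C, with ONE-Glo detection after 30 min at room temperature.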
# [14] = qHTS RealTime-Glo MT Cell Viability Assay in HepG2 cells - 24 hour (AID 1224867); further: nearly all actives have a fitted effect of over 50% in size; further: potency means the concentration at half of the fitted maximal effect
# How it was run: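 Tox21 10K library screened in qHTS format on HepG2 cells carrying RealTime-Glo reagents. Compounds were added after a 5 h preincubation, and the luminescent signal from continuous culture was measured repeatedly during 40 h treatment.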
# [15] = qHTS RealTime-Glo MT Cell Viability Assay in HEK293 cells - 32 hour (AID 1224868); further: nearly all actives have a fitted effect of over 50% in size; further: potency means the concentration at half of the fitted maximal effect
# How it was run: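 Luminescence generated by NanoLuc from substrate produced by living HEK293 cells served as the viability signal. Each value reflects the reading at its stated time point during continuous 40 h compound exposure at 37 C.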
# [16] = A CellTox Green Cytotoxicity Assay to monitor cytotoxicity in HEK293 cells - 0 hour (AID 1224869); further: nearly all actives have a fitted effect of over 50% in size; further: potency means the concentration at half of the fitted maximal effect
# How it was run: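 Real-time, in one plate: 600 HEK293 cells/well with dead-cell DNA dye, pinned compound after 5 h, 37 C incubation over 40 h; viable cells give no appreciable fluorescence.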
# [17] = qHTS assay to identify small molecule antagonists of the estrogen related receptor signaling pathway with the pleiotropic PPARgamma coactivator (PGC) from Tox21 10K library (AID 1224841; call rule not given here; further: potency means the concentration at half of the fitted maximal effect)
# How it was run: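 One-Glo luminescence, measured after half an hour at room temperature, quantified reporter output of PGC/ERR cells. These had been plated at 2,000 per well, incubated 6 h, dosed with compounds in DMSO, then kept 18 h at 37 C.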
# [18] = qHTS assay to identify small molecule antagonists of the estrogen related receptor (ERR) signaling pathway from Tox21 library (AID 1224848); further: nearly all actives have a fitted effect of over 50% in size; further: potency means the concentration at half of the fitted maximal effect
# How it was run: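 Luciferase luminescence (ONE-Glo, 30 min room temperature) was the read-out. Cells of the NTP-supplied ERR line, 2,000 per well, were given 6 h at 37 C before compound addition in DMSO and 18 h exposure at 37 C.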
# [19] = qHTS RealTime-Glo MT Cell Viability Assay in HepG2 cells - 40 hour (AID 1224870); further: nearly all actives have a fitted effect of over 50% in size; further: potency means the concentration at half of the fitted maximal effect
# How it was run: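 Real-time viability: cells seeded at 600 per well together with NanoLuc and cell-permeant prosubstrate, compounds added after 5 h incubation. Luminescence tracked at 0, 8, 16, 24, 32 and 40 h of exposure.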
# [20] = qHTS assay to identify small molecule agonists of H2AX (AID 1224845; active means well fitted activation curve with a large enough effect in the signal ratio in the repeat runs, not every such curve was filed as active; the % refers to the signal ratio)
# How it was run: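 Phospho-H2AX Ser139 measured by HTRF (ex 320 nm; em 665 and 620 nm) after 24 hr antibody incubation. Compounds, 15 concentrations, 0.76% DMSO, were applied to CHO-K1 cells for 3hr at 37C before lysis.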
smiles,measurement,setting,value
CCN(CCN)c1cccc(C)c1,Potency,[1],inactive
same,Potency,[2],inactive
same,Potency,[3],inactive
same,Potency,[4],inactive
same,Potency,[5],inactive
same,Potency,[6],inactive
same,Potency,[7],inactive
same,Potency,[8],inactive
same,Potency,[9],inactive
same,Potency,[10],inactive
same,Potency,[11],inactive
same,Potency,[12],inactive
same,"activity change, positive = activation",[13]; at 92.4 µM (top of the series),-29% (inactive) and -22.9% (inactive)
same,Potency,[14],inactive
same,Potency,[15],inactive
same,Potency,[16],inactive
CCOC(=O)c1ccc(C2CCC(NC[C@H](O)COc3ccc(O)c(NS(C)(=O)=O)c3)CC2)cc1 (stereo partly drawn),Potency,[1],63.3 µM (active)
same,Potency,[2],inactive
same,Potency,[3],inactive
same,Potency,[4],inactive
same,Potency,[5],inactive
same,Potency,[6],inactive
same,Potency,[7],63.3 µM (active)
same,Potency,[17],inactive
same,Potency,[11],inactive
same,Potency,[18],56.4 µM (active)
same,"activity change, positive = activation",[13]; at 92.4 µM (top of the series),-46.8% (inactive)
same,Potency,[14],45.2 µM (active)
same,Potency,[15],20.2 µM (active)
same,Potency,[16],inactive
same,Potency,[19],50.7 µM (active)
CN(C)CCN1CCN(c2cccc(Cl)c2)C1=O,Potency,[1],inactive
same,Potency,[2],inactive
same,Potency,[3],inactive
same,Potency,[4],inactive
same,Potency,[5],inactive
same,Potency,[6],inactive
same,Potency,[7],inactive
same,Potency,[9],inactive
same,Potency,[10],inactive
same,Potency,[20],inactive
same,Potency,[11],inactive
same,Potency,[12],inactive
same,Potency,[14],inactive
same,Potency,[16],inactive
same,Potency,[19],inactive
O=C1CCCCCCCCCCCCCCCO1,Potency,[1],inactive
same,Potency,[2],inactive
same,Potency,[3],inactive
same,Potency,[4],inactive
same,Potency,[5],inactive
same,Potency,[6],inactive
same,Potency,[7],inactive
same,Potency,[17],inactive
same,Potency,[8],inactive
same,Potency,[9],inactive
same,Potency,[10],inactive
same,Potency,[11],inactive
same,Potency,[12],inactive
same,Potency,[18],inactive
same,"activity change, positive = activation",[13]; at 92.4 µM (top of the series),-5.05% (inactive)
same,Potency,[14],inactive
same,Potency,[15],inactive
same,Potency,[16],24.5 µM (active)
CCN(CC)c1ccc2c(-c3ccc(S(=O)(=O)O)cc3S(=O)(=O)[O-])c3ccc(=[N+](CC)CC)cc-3oc2c1,Potency,[1],22.4 µM (active)
same,Potency,[2],26 µM (active)
same,Potency,[3],31.6 µM (active)
same,Potency,[4],28.2 µM (active)
same,Potency,[5],28.2 µM (active)
same,Potency,[6],inactive
same,Potency,[7],28.2 µM (active)
same,Potency,[17],28.2 µM (active)
same,Potency,[10],inactive
same,Potency,[11],inactive
same,Potency,[12],20.7 µM (active)
same,Potency,[18],35.5 µM (active)
same,"activity change, positive = activation",[13]; at 92.4 µM (top of the series),-38.9% (inactive)
same,Potency,[14],inactive
same,Potency,[15],inactive
same,Potency,[16],inactive
same,Potency,[19],inactive
CCCCCCCCCCCCCC[N+](C)(C)C,Potency,[1],29.6 µM (active) and 15.3 µM (active)
same,Potency,[2],68.6 µM (active)
same,Potency,[3],23.5 µM (active)
same,Potency,[4],13.2 µM (active) and 27.3 µM (active)
same,Potency,[5],59.1 µM (active) and inactive
same,Potency,[6],inactive
same,Potency,[7],23.5 µM (active) and 54.4 µM (active) and inactive
same,Potency,[8],inactive
same,Potency,[10],42.2 µM (active)
same,Potency,[12],38.8 µM (active) and 50.4 µM (active)
same,Potency,[18],2.64 µM (active) and 4.32 µM (active) and 8.41 µM (active)
same,"activity change, positive = activation",[13]; at 42.5 µM (top of the series),-50% (inactive)
same,"activity change, positive = activation",[13]; at 92.4 µM (top of the series),-78.5% (inactive) and -74.4% (inactive)
same,Potency,[14],11.9 µM (active) and 21.8 µM (active) and 23.9 µM (active)
same,Potency,[15],9.44 µM (active) and 12.3 µM (active) and 2.13 µM (active)
same,Potency,[16],inactive
same,Potency,[19],7.5 µM (active) and 17.4 µM (active) and 23.9 µM (active)
Cc1cccc2cccnc12,Potency,[1],inactive
same,Potency,[2],inactive
same,Potency,[3],inactive
same,Potency,[4],inactive
same,Potency,[5],inactive
same,Potency,[6],inactive
same,Potency,[7],inactive
same,Potency,[17],inactive
same,Potency,[8],inactive
same,Potency,[9],inactive
same,Potency,[10],inactive
same,Potency,[20],inactive
same,Potency,[11],inactive
same,Potency,[12],inactive
same,Potency,[18],inactive
same,"activity change, positive = activation",[13]; at 92.4 µM (top of the series),0.0767% (inactive)
same,Potency,[14],inactive
same,Potency,[15],inactive
same,Potency,[16],inactive
same,Potency,[19],inactive
